# Experimental data: the supplement of paper PMC6555819
# Legend:
# Assay in all cases: PBM binding z-score (relative to random genomic background probes); higher = stronger binding; sequences stand for … in GC…GCGATTGACAGCGTAGAATGAAGG
# [1] = tested on: FXR:RXRa (NR concentration 270 nM, RXRa partner concentration 90 nM)
# Procedure, shortened: (§1)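 Ligand-free nuclear receptor dimers were bound for 1 h to custom Agilent 4×180K protein-binding microarrays. Detection used antibodies against each partner (one per run). Binding z-scores rest on regression-normalized fluorescence, with random background probes as the reference.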
# [2] = tested on: LXRa:RXRa (NR concentration 270 nM, RXRa partner concentration 90 nM)
# Procedure, shortened: as §1
# [3] = tested on: LXRa homodimer (NR concentration 270 nM)
# Procedure, shortened: as §1
# [4] = tested on: LXRb:RXRa (NR concentration 270 nM, RXRa partner concentration 90 nM)
# Procedure, shortened: as §1
# [5] = tested on: LXRb homodimer (NR concentration 270 nM)
# Procedure, shortened: as §1
# [6] = tested on: PPARa:RXRa (NR concentration 270 nM, RXRa partner concentration 90 nM)
# Procedure, shortened: as §1
# [7] = tested on: PPARg:RXRa (NR concentration 180 nM, RXRa partner concentration 90 nM)
# Procedure, shortened: as §1
# [8] = tested on: PPARg:RXRa 270nM:90nM, anti-RXR (NR concentration 270 nM, RXRa partner concentration 90 nM)
# Procedure, shortened: as §1
# [9] = tested on: PPARg:RXRa 30nM:10nM, anti-RXR (NR concentration 30 nM, RXRa partner concentration 10 nM)
# Procedure, shortened: as §1
# [10] = tested on: PPARg:RXRa 90nM:30nM, anti-RXR (NR concentration 90 nM, RXRa partner concentration 30 nM)
# Procedure, shortened: as §1
sequence,measurement,setting,value
ACAGACAGGTGAGTGAAGGTCACTCAGCTGGACG,PBM binding z-score,[1],2.41
same,PBM binding z-score,[2],2.98
same,PBM binding z-score,[3],0.517
same,PBM binding z-score,[4],1.82
same,PBM binding z-score,[5],-0.302
same,PBM binding z-score,[6],2.61
same,PBM binding z-score,[7],1.51
same,PBM binding z-score,[8],1.98
same,PBM binding z-score,[9],0.232
same,PBM binding z-score,[10],1.46
ACTAGTTGGTCAGCTGAGGTCACACACAATTCGG,PBM binding z-score,[1],4.25
same,PBM binding z-score,[2],3.46
same,PBM binding z-score,[3],1.96
same,PBM binding z-score,[4],3.8
same,PBM binding z-score,[5],0.66
same,PBM binding z-score,[6],3.89
same,PBM binding z-score,[7],1.97
same,PBM binding z-score,[8],2.31
same,PBM binding z-score,[9],0.854
same,PBM binding z-score,[10],1.58
CGTCAAAGTTCAACTAAGGTAACGTATAGCACGC,PBM binding z-score,[1],7.12
same,PBM binding z-score,[2],6.07
same,PBM binding z-score,[3],4.63
same,PBM binding z-score,[4],4.52
same,PBM binding z-score,[5],2.2
same,PBM binding z-score,[6],5.23
same,PBM binding z-score,[7],5.1
same,PBM binding z-score,[8],5.56
same,PBM binding z-score,[9],2.29
same,PBM binding z-score,[10],4.48
ACTATCAGGCCAAGGGTCACTCAAGATTAGTCCG,PBM binding z-score,[1],2.77
same,PBM binding z-score,[2],3.13
same,PBM binding z-score,[3],0.488
same,PBM binding z-score,[4],2.87
same,PBM binding z-score,[5],0.938
same,PBM binding z-score,[6],4.54
same,PBM binding z-score,[7],7.66
same,PBM binding z-score,[8],7.12
same,PBM binding z-score,[9],6.22
same,PBM binding z-score,[10],7.87
CGTCCAAGGTCATAGGAGGTCACTGAAGACAGAT,PBM binding z-score,[1],7.73
same,PBM binding z-score,[2],7.6
same,PBM binding z-score,[3],6.16
same,PBM binding z-score,[4],6.62
same,PBM binding z-score,[5],1.26
same,PBM binding z-score,[6],6.26
same,PBM binding z-score,[7],6.52
same,PBM binding z-score,[8],6.6
same,PBM binding z-score,[9],3.16
same,PBM binding z-score,[10],5.31
CGTCCAAGGTAAGAGAGGTCAGTGAATGCCGAGT,PBM binding z-score,[1],1.6
same,PBM binding z-score,[2],2.42
same,PBM binding z-score,[3],1.66
same,PBM binding z-score,[4],1.72
same,PBM binding z-score,[5],-0.936
same,PBM binding z-score,[6],2.53
same,PBM binding z-score,[7],0.401
same,PBM binding z-score,[8],1.2
same,PBM binding z-score,[9],-0.312
same,PBM binding z-score,[10],0.249
CGTCCGAGGTCAAAGGTCAGTGAAGAGATGACGG,PBM binding z-score,[1],8.25
same,PBM binding z-score,[2],7.31
same,PBM binding z-score,[3],3.51
same,PBM binding z-score,[4],7.09
same,PBM binding z-score,[5],2.24
same,PBM binding z-score,[6],7.17
same,PBM binding z-score,[7],11.3
same,PBM binding z-score,[8],9.76
same,PBM binding z-score,[9],8.58
same,PBM binding z-score,[10],11.5
TATTGTAGATCAAAGGTTAAGAAAGCCGAAGCCT,PBM binding z-score,[1],1.52
same,PBM binding z-score,[2],2.61
same,PBM binding z-score,[3],0.529
same,PBM binding z-score,[4],2.07
same,PBM binding z-score,[5],0.724
same,PBM binding z-score,[6],4.99
same,PBM binding z-score,[7],8.15
same,PBM binding z-score,[8],8.41
same,PBM binding z-score,[9],7.59
same,PBM binding z-score,[10],9.21
ATCGAAAGGTCGAAGGAGAGTATACCCACCCGAA,PBM binding z-score,[1],4.01
same,PBM binding z-score,[2],3.28
same,PBM binding z-score,[3],0.14
same,PBM binding z-score,[4],2.48
same,PBM binding z-score,[5],0.895
same,PBM binding z-score,[6],3.8
same,PBM binding z-score,[7],2.15
same,PBM binding z-score,[8],2.57
same,PBM binding z-score,[9],1.14
same,PBM binding z-score,[10],2.01
CGAACTAGGTCACCAGGACAGTGATGAGGTTGGA,PBM binding z-score,[1],3.92
same,PBM binding z-score,[2],2.37
same,PBM binding z-score,[3],0.0863
same,PBM binding z-score,[4],1.49
same,PBM binding z-score,[5],-0.567
same,PBM binding z-score,[6],4.96
same,PBM binding z-score,[7],8.57
same,PBM binding z-score,[8],6.62
same,PBM binding z-score,[9],4.75
same,PBM binding z-score,[10],6.58
CATACCGGGTCAGCTAGGCCAGAGTAGGGACGGC,PBM binding z-score,[1],2.5
same,PBM binding z-score,[2],1.78
same,PBM binding z-score,[3],-0.499
same,PBM binding z-score,[4],1.04
same,PBM binding z-score,[5],-0.0141
same,PBM binding z-score,[6],3.1
same,PBM binding z-score,[7],2.07
same,PBM binding z-score,[8],1.87
same,PBM binding z-score,[9],0.181
same,PBM binding z-score,[10],0.975
ATCGAAAGGTCGAAGGTGAGTCTACCCACCCGAA,PBM binding z-score,[1],4.39
same,PBM binding z-score,[2],3.59
same,PBM binding z-score,[3],-0.0971
same,PBM binding z-score,[4],2.87
same,PBM binding z-score,[5],0.861
same,PBM binding z-score,[6],4.78
same,PBM binding z-score,[7],4.36
same,PBM binding z-score,[8],5.19
same,PBM binding z-score,[9],2.51
same,PBM binding z-score,[10],4.21
CCTTACGGGTCAGGGTTATAGCACGGGTGGTACG,PBM binding z-score,[1],3.45
same,PBM binding z-score,[2],2.22
same,PBM binding z-score,[3],-0.256
same,PBM binding z-score,[4],1.95
same,PBM binding z-score,[5],-0.0988
same,PBM binding z-score,[6],3.9
same,PBM binding z-score,[7],2.72
same,PBM binding z-score,[8],3.18
same,PBM binding z-score,[9],0.621
same,PBM binding z-score,[10],1.96
CCTACTGGGCCATGAAAGGTCATTGATTCAGTGA,PBM binding z-score,[1],3.25
same,PBM binding z-score,[2],4.74
same,PBM binding z-score,[3],4.74
same,PBM binding z-score,[4],3.86
same,PBM binding z-score,[5],0.00492
same,PBM binding z-score,[6],4.16
same,PBM binding z-score,[7],2.9
same,PBM binding z-score,[8],4.17
same,PBM binding z-score,[9],1.44
same,PBM binding z-score,[10],3.24
CAAACTAGGTCAAAGGACAGTGAAAGGCGACGTA,PBM binding z-score,[1],3.9
same,PBM binding z-score,[2],3.01
same,PBM binding z-score,[3],0.388
same,PBM binding z-score,[4],2.12
same,PBM binding z-score,[5],0.744
same,PBM binding z-score,[6],5.51
same,PBM binding z-score,[7],10.3
same,PBM binding z-score,[8],8.88
same,PBM binding z-score,[9],8.82
same,PBM binding z-score,[10],10.4
CGAACTAGGTCAAAGGACTGTGAAAGGCGACGTA,PBM binding z-score,[1],3.86
same,PBM binding z-score,[2],2.36
same,PBM binding z-score,[3],-0.238
same,PBM binding z-score,[4],1.58
same,PBM binding z-score,[5],-0.452
same,PBM binding z-score,[6],4.89
same,PBM binding z-score,[7],9.38
same,PBM binding z-score,[8],7.84
same,PBM binding z-score,[9],7.28
same,PBM binding z-score,[10],8.69
CGTCAAAGTTCAAGGCAACGTAACAGAAAGCAGC,PBM binding z-score,[1],5.83
same,PBM binding z-score,[2],5.32
same,PBM binding z-score,[3],2.35
same,PBM binding z-score,[4],2.97
same,PBM binding z-score,[5],0.47
same,PBM binding z-score,[6],4.47
same,PBM binding z-score,[7],3.88
same,PBM binding z-score,[8],4.87
same,PBM binding z-score,[9],1.54
same,PBM binding z-score,[10],3.53
GCTGCTAGGTTAACTGATGGTCAGCTAAAGCTCG,PBM binding z-score,[1],-0.137
same,PBM binding z-score,[2],1.44
same,PBM binding z-score,[3],-0.782
same,PBM binding z-score,[4],0.138
same,PBM binding z-score,[5],-0.9
same,PBM binding z-score,[6],0.846
same,PBM binding z-score,[7],-0.15
same,PBM binding z-score,[8],0.209
same,PBM binding z-score,[9],-0.499
same,PBM binding z-score,[10],-0.243
ATGTGTAGGTTAGGGTCATTCAGAAAGTAGGGAA,PBM binding z-score,[1],5.11
same,PBM binding z-score,[2],4.15
same,PBM binding z-score,[3],1.8
same,PBM binding z-score,[4],4.76
same,PBM binding z-score,[5],2.68
same,PBM binding z-score,[6],5.13
same,PBM binding z-score,[7],4.57
same,PBM binding z-score,[8],4.47
same,PBM binding z-score,[9],2.37
same,PBM binding z-score,[10],3.65
CGGCCAAGGTCAAAGGTCAGTGAAGAGATGACGG,PBM binding z-score,[1],8.62
same,PBM binding z-score,[2],7.07
same,PBM binding z-score,[3],2.81
same,PBM binding z-score,[4],6.59
same,PBM binding z-score,[5],1.33
same,PBM binding z-score,[6],7.11
same,PBM binding z-score,[7],10.8
same,PBM binding z-score,[8],8.98
same,PBM binding z-score,[9],8.13
same,PBM binding z-score,[10],9.65
ACATGTAGGTTAGGGTCATTCAGAAAGTAGGGAA,PBM binding z-score,[1],5.38
same,PBM binding z-score,[2],4.23
same,PBM binding z-score,[3],1.48
same,PBM binding z-score,[4],4.58
same,PBM binding z-score,[5],1.99
same,PBM binding z-score,[6],5.48
same,PBM binding z-score,[7],6.68
same,PBM binding z-score,[8],5.77
same,PBM binding z-score,[9],3.37
same,PBM binding z-score,[10],5.57
ATATGTAGGTTATGGTCATTCAGAAAGTAGGGAA,PBM binding z-score,[1],1.06
same,PBM binding z-score,[2],1.36
same,PBM binding z-score,[3],0.432
same,PBM binding z-score,[4],1.37
same,PBM binding z-score,[5],0.916
same,PBM binding z-score,[6],3.29
same,PBM binding z-score,[7],4.98
same,PBM binding z-score,[8],4.06
same,PBM binding z-score,[9],2.18
same,PBM binding z-score,[10],3.32
CGAACTAGCTCAAAGGACAGTGAAAGGCGACGTA,PBM binding z-score,[1],-0.37
same,PBM binding z-score,[2],-0.67
same,PBM binding z-score,[3],-0.493
same,PBM binding z-score,[4],-0.766
same,PBM binding z-score,[5],-0.633
same,PBM binding z-score,[6],0.188
same,PBM binding z-score,[7],1.06
same,PBM binding z-score,[8],2.13
same,PBM binding z-score,[9],0.533
same,PBM binding z-score,[10],1.99
